# Out of some 2,400 compounds screened, about 750 (31%) were called active.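 The calls were made as follows: active = median signal gain over dofetilide-blocked control wells reaching their mean plus 3 SD, so readout 1 at least 0; inactive = the rest.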 The list shows a part of the results.
# Molecular target: Voltage-gated inwardly rectifying potassium channel KCNH2 (Homo sapiens) (UniProt Q12809)
# Assay: hERG protection against dofetilide inhibition, confirmation, cell-based, thallium flux, duplicate retest, dofetilide IC70 (AID 1835)
# Conditions: hERG cell line, FluxOR thallium flux, dofetilide-blocked; at 10 µM; stronger effect = higher value
# Chain of Voltage-gated inwardly rectifying potassium channel KCNH2 (Homo sapiens) (Q12809 whole entry, looked up): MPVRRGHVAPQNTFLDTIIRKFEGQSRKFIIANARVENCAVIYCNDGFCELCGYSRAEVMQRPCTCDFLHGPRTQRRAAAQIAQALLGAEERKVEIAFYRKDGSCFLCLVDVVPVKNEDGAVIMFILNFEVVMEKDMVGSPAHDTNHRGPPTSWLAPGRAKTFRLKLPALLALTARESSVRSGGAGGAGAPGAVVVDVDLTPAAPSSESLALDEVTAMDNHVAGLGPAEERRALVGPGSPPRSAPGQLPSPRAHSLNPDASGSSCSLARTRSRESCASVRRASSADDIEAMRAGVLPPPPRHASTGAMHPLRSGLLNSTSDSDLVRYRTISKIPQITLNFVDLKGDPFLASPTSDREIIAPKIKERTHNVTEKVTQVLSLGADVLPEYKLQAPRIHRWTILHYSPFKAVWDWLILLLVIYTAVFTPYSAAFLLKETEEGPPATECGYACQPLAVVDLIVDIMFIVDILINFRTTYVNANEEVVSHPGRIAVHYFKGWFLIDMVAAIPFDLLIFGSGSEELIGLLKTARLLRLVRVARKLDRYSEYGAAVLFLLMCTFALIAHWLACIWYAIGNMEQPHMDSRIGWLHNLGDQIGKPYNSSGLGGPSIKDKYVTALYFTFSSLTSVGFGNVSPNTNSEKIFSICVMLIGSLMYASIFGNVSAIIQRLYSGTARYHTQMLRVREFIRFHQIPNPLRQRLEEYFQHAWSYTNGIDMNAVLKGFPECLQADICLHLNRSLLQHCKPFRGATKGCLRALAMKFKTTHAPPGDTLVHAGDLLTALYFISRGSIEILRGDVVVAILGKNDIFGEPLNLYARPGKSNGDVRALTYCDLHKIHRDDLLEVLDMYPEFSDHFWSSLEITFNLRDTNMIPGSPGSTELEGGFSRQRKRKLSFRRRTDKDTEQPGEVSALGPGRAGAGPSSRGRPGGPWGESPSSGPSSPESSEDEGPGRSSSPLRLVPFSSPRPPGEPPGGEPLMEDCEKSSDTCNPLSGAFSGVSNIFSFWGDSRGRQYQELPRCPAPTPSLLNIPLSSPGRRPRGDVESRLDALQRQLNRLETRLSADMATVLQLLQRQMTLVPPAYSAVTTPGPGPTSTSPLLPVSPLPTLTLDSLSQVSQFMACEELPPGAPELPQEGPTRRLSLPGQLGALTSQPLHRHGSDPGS
row,Structure (SMILES),"activity increase over dofetilide control, less the hit threshold"
1,Cc1ccccc1OC(=O)n1c(=S)oc2cc(Cl)ccc21,-1% (inactive)
2,COc1ccccc1-n1c(CCC(=O)O)ccc1-c1ccccc1,-12% (inactive)
3,CCCN(CCC)C(=S)NC(=O)c1ccc(-c2ccccc2)cc1,97% (active)
4,CCOC(=O)C(=CNc1ccc(OC)cc1[N+](=O)[O-])C(=O)OCC,-10% (inactive)
5,Cc1nc(NCCc2ccc(S(N)(=O)=O)cc2)c2c(C)c(C)sc2n1,2% (active)
6,Cc1nn(C)cc1C(=O)Nc1ccc2c(c1)OCCO2,-8% (inactive)
7,Cc1ccc(C(=O)CC(=O)c2ccccc2C)c(O)c1,-3% (inactive)
8,N/C(=N\OS(=O)(=O)c1cccc([N+](=O)[O-])c1)c1ccncc1,1% (active)
9,O=C(NN=C1c2ccccc2-c2ccccc21)c1ccccc1,-5% (inactive)
10,CCOC(=O)C(=CNc1ccc(N2CCOCC2)cc1)C(=O)OCC,0% (inactive)
11,Cc1ccc(NN=Nc2nc3c([nH]2)c(=O)n(C)c(=O)n3C)cc1,-6% (inactive)
12,COc1ccc(C(=O)O)cc1S(=O)(=O)Nc1cccc(C(F)(F)F)c1,-4% (inactive)
13,CCCCOC(=S)NC(=O)c1sc2ccccc2c1Cl,86% (active)
14,Cc1cccc(Cn2c(O)c(N=NC(=S)Nc3ccccc3F)c3ccccc32)c1,4% (active)
15,CC(=O)c1c(C)c2c(n1CCN(C)C)CCCC2,2% (active)
16,S=c1[nH]cnc2scc(-c3ccc(Br)cc3)c12,33% (active)
17,O=c1c2cc(Cl)ccc2nc(-c2ccccc2)n1O,18% (active)
18,O=C(c1cccc2c1-c1ccccc1C2)N1CCCCC1,-17% (inactive)
19,Nc1nonc1-n1nnc(C(=O)N/N=C/c2ccccn2)c1-c1ccccc1,-5% (inactive)
20,CC(NC(=O)CCNC(=O)c1ccco1)c1ccc(F)cc1 (centres undefined),-5% (inactive)
21,COc1ccc(-n2c(O)c(/C=C3\C=Nc4ccccc43)c(=O)[nH]c2=O)cc1,21% (active)
22,O=C(O)CCSc1ncnc2sc(-c3ccccc3)cc12,9% (active)
23,CN(C(=S)NC(=O)c1ccccc1Br)C1CCCCC1,1% (active)
24,c1ccc(OCc2nn3c(Cn4cnc5ccccc54)nnc3s2)cc1,-10% (inactive)
25,CCOC(=O)N1CCN(C(=O)CN(c2ccc(OCC)cc2)S(C)(=O)=O)CC1,-19% (inactive)

row,Structure (SMILES),"activity increase over dofetilide control, less the hit threshold"
1,O=C(CSc1ccccc1)N1CCN(S(=O)(=O)c2cccs2)CC1,-10% (inactive)
2,CCC(NS(=O)(=O)c1ccc(OC)cc1)C(=O)O (centres undefined),-13% (inactive)
3,CC(=O)Oc1c(-c2ccco2)oc2ccccc2c1=O,-1% (inactive)
4,Cc1cccc(NC(=S)NNC(=O)c2csc3c2CCC(C)C3)c1 (centres undefined),-3% (inactive)
5,CCCCN(CCCC)C(=S)NC(=O)c1ccccc1Cl,83% (active)
6,COc1ccc(OC)c(NC(=O)COC(=O)c2ccc(-n3cnnn3)cc2)c1,-10% (inactive)
7,CCc1ccc(/C=C/C(=O)c2cc(Br)ccc(=O)c2O)cc1,13% (active)
8,COC(=O)CCn1[nH]c(=O)c2ccccc2c1=O,-2% (inactive)
9,O=C(N/N=C1/C(=O)c2cccc3cccc1c23)c1ccc(Cl)cc1,52% (active)
10,Nc1nnc(SCC(=O)OCc2ccc(F)cc2)s1,-27% (inactive)
11,COCCNC(=O)C(=O)N/N=C/c1ccc(C(=O)OC)cc1,-11% (inactive)
12,CCCCSc1nnc(CCC)n1N,-21% (inactive)
13,Cc1cc(=O)oc(C)c1C(=O)NCCC(C)C,-17% (inactive)
14,COc1ccc(-c2cc(C(F)(F)F)nc(SCC(=O)NCc3cccs3)n2)cc1,-18% (inactive)
15,Oc1c(Cl)cc(Cl)cc1C=Nc1ccc(Br)cc1,8% (active)
16,CCOC(=O)c1sc2nc(C)nc(SCC(=O)N(C)C3CCS(=O)(=O)C3)c2c1C (centres undefined),-6% (inactive)
17,O=C1Nc2ccc(Br)cc2C1Cc1ccccc1F (centres undefined),-17% (inactive)
18,NC(=O)C1CCN(C(=O)c2cc3c(s2)CCCC3)CC1,9% (active)
19,Cc1c(-c2ccccc2)sc2nc[nH]c(=S)c12,52% (active)
20,C=CCSc1nc2sc3c(c2c(=O)n1CC)CCc1ccccc1-3,-4% (inactive)
21,CCn1c(O)c(N=NC2=NC(=O)CS2)c2ccccc21,3% (active)
22,O=C1CN(C(=O)COc2ccccc2F)c2ccccc2N1,-17% (inactive)
23,O=C(NC(=S)N1CCN(c2ccc(C(F)(F)F)cc2[N+](=O)[O-])CC1)c1cccs1,12% (active)
24,CC(C1CC2CCC1C2)n1c(-c2cccs2)n[nH]c1=S (centres undefined),-4% (inactive)
25,COc1ccc(-c2cc(=O)oc3cc(OCC(C)=O)ccc23)cc1,-27% (inactive)

row,Structure (SMILES),"activity increase over dofetilide control, less the hit threshold"
1,CC(C)c1ccc(CNc2nc3nc4c(c(=O)n3[nH]2)CCC4)cc1,-6% (inactive)
2,CCCN1CCN(CCCNC(=O)Cn2nc(C)n3c(cc4cc(OC)ccc43)c2=O)CC1,-13% (inactive)
3,COC(=O)/C=C1\S/C(=N/N=C/c2ccco2)NC1=O,-10% (inactive)
4,O=C(NC(=S)N1CCN(Cc2ccc3c(c2)OCO3)CC1)c1cccc(Br)c1,48% (active)
5,COCCCNC(=O)CC(NS(=O)(=O)c1ccc(F)cc1)c1ccc(OC)cc1 (centres undefined),-1% (inactive)
6,CCOC(=O)c1cc2c(nc1NC(=S)NCc1ccccc1)CCCC2,-1% (inactive)
7,Fc1ccc2nc(Nc3nc4c(F)cc(F)cc4s3)sc2c1,4% (active)
8,C/C(=N\Nc1cc(N2CCOCC2)ncn1)c1cccc([N+](=O)[O-])c1,-24% (inactive)
9,O=C(Cc1ccc(Cl)cc1)Nc1cccc(-c2nnc(-c3ccco3)o2)c1,-15% (inactive)
10,Cc1ccccc1C(=O)NNC(=O)c1cccc([N+](=O)[O-])c1,-31% (inactive)
11,Cc1ccc(C(C)NC(=O)c2cccs2)cc1C (centres undefined),-21% (inactive)
12,Cc1nn(-c2cccc(C(F)(F)F)c2)c(Cl)c1/C=N/Nc1cccc(C(=O)O)c1,-28% (inactive)
13,Cc1cc(=O)[nH]c(=S)n1-c1ccccc1,-14% (inactive)
14,O=c1oc2ccccc2c2c1nc(C(F)(F)F)n2-c1ccccc1,-20% (inactive)
15,Cc1ccccc1-c1nnn(CC(=O)NCc2ccc3c(c2)OCO3)n1,-13% (inactive)
16,S=c1[nH]nc(-c2ccc(Cl)cc2)n1Cc1ccccc1,-13% (inactive)
17,O=C(COc1ccc([N+](=O)[O-])cc1)Nc1cccnc1,-25% (inactive)
18,COc1cc(/C=C2/OC(=O)c3cc([N+](=O)[O-])ccc32)cc(OC)c1OC,-10% (inactive)
19,O=C(NC(=S)Nc1ccccc1N1CCCC1)c1ccco1,4% (active)
20,C=CCn1c(O)c(N=NC(=S)Nc2ccccc2F)c2cc(S(=O)(=O)N3CCOCC3)ccc21,0% (inactive)
21,O=C(CC1CCCC1)Nc1ccc2c(c1)CCC2,-5% (inactive)
22,CC(C)COc1ccc(-c2nn(-c3ccccc3)cc2C(=O)Nc2nccs2)cc1,20% (active)
23,Oc1ccc2[nH]cnc2c1CN1CCCCC1,-18% (inactive)
24,O=C(NC(=S)Nc1ccccc1Br)c1ccco1,-1% (inactive)
25,CC(C)Cn1c(=S)[nH]c2cc(Cl)ccc21,5% (active)

row,Structure (SMILES),"activity increase over dofetilide control, less the hit threshold"
1,CC(=O)C1=C(C)NC(=O)NC1/C=C/c1ccccc1 (centres undefined),-1% (inactive)
2,CC(NC(=O)c1ccc(F)cc1)c1ccc2c(c1)CCCC2 (centres undefined),-12% (inactive)
3,O=C(NC(=S)Nc1nc(-c2cccc([N+](=O)[O-])c2)cs1)c1ccccc1Cl,-1% (inactive)
4,CN(c1cccc(NS(=O)(=O)c2cccc([N+](=O)[O-])c2)c1)S(C)(=O)=O,-19% (inactive)
5,CCc1ccc(NC(=O)C(=O)NNC(=O)c2cccs2)cc1,61% (active)
6,COc1cccc(NC(=O)CSCc2n[nH]c(=O)[nH]2)c1,-20% (inactive)
7,CCOC(=O)N/N=C/C=C/c1ccccc1[N+](=O)[O-],4% (active)
8,COc1ccc(CCN2C(=O)CSC2=S)cc1OC,-16% (inactive)
9,O=c1cc(O)c2ccccc2n1Cc1ccccc1Cl,-8% (inactive)
10,O=C(COC(=O)C1CCC(=O)N1)Nc1cc(Cl)ccc1Cl (centres undefined),-13% (inactive)
11,CCCN1CCC(NC(=O)CC2C(=O)NCCN2Cc2cccc(OC)c2)CC1 (centres undefined),-6% (inactive)
12,N#Cc1cccc(N=c2ssnc2Cl)c1,-32% (inactive)
13,CC(C)[C@H](NC(=O)c1ccco1)C(=O)OCC(=O)Nc1cccc(F)c1,-12% (inactive)
14,Cc1cccc(NC(=S)N/N=C2\CC(C)(C)Oc3ccc(O)cc32)c1,-5% (inactive)
15,CC(C)=CCCC1=CCC2C(=O)NNC(=O)C2C1 (centres undefined),-11% (inactive)
16,O=C(NC(=S)N1CCCCCC1)c1ccc(Cl)cc1Cl,11% (active)
17,O=C(COc1coc(CN2CCc3ccccc3C2)cc1=O)Nc1cccc(Cl)c1,-17% (inactive)
18,C/C(Cl)=C\Cn1c(O)c(N=NC(N)=S)c2cc(Br)ccc21,49% (active)
19,Cn1c(O)c(N=NC(=S)Nc2ccccc2F)c2cc(S(=O)(=O)N3CCOCC3)ccc21,-22% (inactive)
20,Cc1ccc(-n2ncc3c(SCC(=O)NNC(=O)c4ccco4)ncnc32)cc1,-4% (inactive)
21,CC(C)c1ccc(OCC(=O)NN2C(=O)c3ccccc3C2=O)c(Br)c1,-17% (inactive)
22,CCCCCN(C(=O)CCC(=O)OC(C)C(=O)c1ccccc1)c1c(N)n(CCCC)c(=O)[nH]c1=O (centres undefined),-16% (inactive)
23,O=C(O)C1CCN1C1CCCCC1 (centres undefined),-16% (inactive)
24,C=CCn1c(=S)[nH]c2ccc(Br)cc2c1=O,10% (active)

# Reference: PubChem BioAssay AID1835 (Johns Hopkins Ion Channel Center, 2009)
